Measured values published in ChEMBL document CHEMBL1961873, “Compounds: GSK PKIS; Assays: Nanosyn kinase panel” (2012).

Assays:
[1] = target: Sphingosine kinase 1 (Homo sapiens) (UniProt Q9NYA1); conditions: at 1 µM;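 also: mean SPHK1 inhibition value reported from the GSK PKIS kinase panel screen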
[2] = target: T1, Sphingosine kinase 2 (Homo sapiens) (UniProt Q9NRA0); conditions: at 0.1 µM
T1 sequence (whole entry): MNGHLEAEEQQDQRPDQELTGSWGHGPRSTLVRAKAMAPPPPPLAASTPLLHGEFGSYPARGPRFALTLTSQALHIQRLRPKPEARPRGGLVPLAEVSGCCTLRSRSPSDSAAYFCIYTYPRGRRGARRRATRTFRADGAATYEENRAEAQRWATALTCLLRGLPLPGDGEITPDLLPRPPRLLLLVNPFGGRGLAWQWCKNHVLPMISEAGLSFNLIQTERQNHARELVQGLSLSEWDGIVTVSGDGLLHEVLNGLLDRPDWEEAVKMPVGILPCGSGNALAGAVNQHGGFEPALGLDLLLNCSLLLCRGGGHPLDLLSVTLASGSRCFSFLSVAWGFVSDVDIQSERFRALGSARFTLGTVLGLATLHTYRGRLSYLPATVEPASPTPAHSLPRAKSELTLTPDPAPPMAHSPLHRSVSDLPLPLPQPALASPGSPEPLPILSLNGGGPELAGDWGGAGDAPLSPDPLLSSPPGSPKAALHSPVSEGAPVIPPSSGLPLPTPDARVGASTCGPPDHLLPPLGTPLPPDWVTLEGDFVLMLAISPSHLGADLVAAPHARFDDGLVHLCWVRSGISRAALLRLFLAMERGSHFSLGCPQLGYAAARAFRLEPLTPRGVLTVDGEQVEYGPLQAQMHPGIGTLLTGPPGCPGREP

[3] = target: T1, Sphingosine kinase 2 (Homo sapiens); conditions: at 1 µM
[4] = target: Casein kinase II subunit alpha (Homo sapiens) (UniProt P68400); conditions: at 0.1 µM
Casein kinase II subunit alpha (Homo sapiens), sequence (P68400 whole entry, looked up): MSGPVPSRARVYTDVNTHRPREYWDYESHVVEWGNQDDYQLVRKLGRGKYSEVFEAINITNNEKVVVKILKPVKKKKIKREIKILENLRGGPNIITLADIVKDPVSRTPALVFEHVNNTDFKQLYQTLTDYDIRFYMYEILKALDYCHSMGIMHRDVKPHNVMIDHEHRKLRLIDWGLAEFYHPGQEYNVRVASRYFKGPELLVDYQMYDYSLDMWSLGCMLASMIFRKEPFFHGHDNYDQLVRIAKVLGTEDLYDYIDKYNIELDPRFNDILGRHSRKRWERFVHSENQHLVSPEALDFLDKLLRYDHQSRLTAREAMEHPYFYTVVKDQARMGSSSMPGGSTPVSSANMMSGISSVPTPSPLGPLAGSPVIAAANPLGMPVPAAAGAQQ

[5] = target: Casein kinase II subunit alpha (Homo sapiens) (UniProt P68400); conditions: at 1 µM
[6] = target: T2, Inhibitor of nuclear factor kappa-B kinase subunit alpha (Homo sapiens) (UniProt O15111); conditions: at 0.1 µM
T2 sequence (whole entry): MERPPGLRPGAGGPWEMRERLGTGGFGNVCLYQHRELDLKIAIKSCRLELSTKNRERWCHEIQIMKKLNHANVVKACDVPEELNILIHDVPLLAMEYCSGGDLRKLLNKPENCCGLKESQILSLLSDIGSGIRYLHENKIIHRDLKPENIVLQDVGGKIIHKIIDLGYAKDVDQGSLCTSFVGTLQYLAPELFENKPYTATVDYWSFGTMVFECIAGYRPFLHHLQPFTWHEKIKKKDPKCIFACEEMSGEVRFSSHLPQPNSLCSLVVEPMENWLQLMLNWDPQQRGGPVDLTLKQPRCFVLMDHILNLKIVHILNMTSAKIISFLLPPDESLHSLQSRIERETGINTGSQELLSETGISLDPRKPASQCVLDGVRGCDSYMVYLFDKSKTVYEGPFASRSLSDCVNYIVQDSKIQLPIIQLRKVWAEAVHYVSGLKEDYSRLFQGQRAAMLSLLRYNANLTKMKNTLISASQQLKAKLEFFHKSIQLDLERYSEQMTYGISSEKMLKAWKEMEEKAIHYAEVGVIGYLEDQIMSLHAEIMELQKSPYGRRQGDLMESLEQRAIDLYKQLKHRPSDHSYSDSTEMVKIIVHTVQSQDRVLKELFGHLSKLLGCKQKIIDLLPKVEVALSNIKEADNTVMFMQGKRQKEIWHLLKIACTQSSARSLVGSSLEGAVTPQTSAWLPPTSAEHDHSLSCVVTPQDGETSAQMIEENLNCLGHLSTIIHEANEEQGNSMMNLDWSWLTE

[7] = target: T2, Inhibitor of nuclear factor kappa-B kinase subunit alpha (Homo sapiens); conditions: at 1 µM
[8] = target: T3, Inhibitor of nuclear factor kappa-B kinase subunit beta (Homo sapiens) (UniProt O14920); conditions: at 0.1 µM
T3 sequence (whole entry): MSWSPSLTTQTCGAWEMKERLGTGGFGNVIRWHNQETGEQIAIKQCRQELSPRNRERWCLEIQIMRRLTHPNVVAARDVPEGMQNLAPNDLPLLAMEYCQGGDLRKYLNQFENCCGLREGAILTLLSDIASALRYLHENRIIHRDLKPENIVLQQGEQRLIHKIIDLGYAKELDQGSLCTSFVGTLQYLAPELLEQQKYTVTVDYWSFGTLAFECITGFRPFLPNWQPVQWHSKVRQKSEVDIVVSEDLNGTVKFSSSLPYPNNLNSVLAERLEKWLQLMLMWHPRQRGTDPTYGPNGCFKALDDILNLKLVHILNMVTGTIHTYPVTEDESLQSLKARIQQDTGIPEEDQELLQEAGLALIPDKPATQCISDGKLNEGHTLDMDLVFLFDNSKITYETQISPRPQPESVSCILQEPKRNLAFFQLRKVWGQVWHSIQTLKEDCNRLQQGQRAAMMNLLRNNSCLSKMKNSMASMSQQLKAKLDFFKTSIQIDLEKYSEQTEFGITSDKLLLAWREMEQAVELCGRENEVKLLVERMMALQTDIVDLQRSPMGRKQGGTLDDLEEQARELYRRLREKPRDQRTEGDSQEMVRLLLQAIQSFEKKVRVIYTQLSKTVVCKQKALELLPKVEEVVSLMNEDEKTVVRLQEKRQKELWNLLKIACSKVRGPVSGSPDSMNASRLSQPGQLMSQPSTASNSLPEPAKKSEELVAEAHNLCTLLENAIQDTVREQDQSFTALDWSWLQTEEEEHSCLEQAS

[9] = target: T3, Inhibitor of nuclear factor kappa-B kinase subunit beta (Homo sapiens); conditions: at 1 µM
[10] = target: T4, Inhibitor of nuclear factor kappa-B kinase subunit epsilon (Homo sapiens) (UniProt Q14164); conditions: at 0.1 µM;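 also: mean inhibition of IKKε reported, from the GSK PKIS dataset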
T4 sequence (whole entry): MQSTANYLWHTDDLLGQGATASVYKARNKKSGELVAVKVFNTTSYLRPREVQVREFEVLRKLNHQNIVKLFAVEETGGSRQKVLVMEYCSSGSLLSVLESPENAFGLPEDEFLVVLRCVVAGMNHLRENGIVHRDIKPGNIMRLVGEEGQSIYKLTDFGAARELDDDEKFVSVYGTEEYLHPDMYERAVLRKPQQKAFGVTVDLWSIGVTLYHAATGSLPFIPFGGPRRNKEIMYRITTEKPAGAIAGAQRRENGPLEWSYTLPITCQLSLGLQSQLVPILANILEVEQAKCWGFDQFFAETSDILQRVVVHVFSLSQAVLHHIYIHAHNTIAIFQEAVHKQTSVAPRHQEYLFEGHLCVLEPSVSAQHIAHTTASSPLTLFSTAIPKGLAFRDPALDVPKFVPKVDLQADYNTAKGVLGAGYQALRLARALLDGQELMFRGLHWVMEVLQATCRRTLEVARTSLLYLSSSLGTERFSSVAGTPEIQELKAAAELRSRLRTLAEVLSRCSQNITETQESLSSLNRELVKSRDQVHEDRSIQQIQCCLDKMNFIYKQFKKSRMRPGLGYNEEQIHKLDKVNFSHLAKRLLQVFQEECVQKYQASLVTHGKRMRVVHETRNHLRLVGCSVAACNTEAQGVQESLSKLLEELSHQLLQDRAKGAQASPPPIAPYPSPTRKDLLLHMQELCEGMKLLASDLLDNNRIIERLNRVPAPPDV

[11] = target: T5, Serine/threonine-protein kinase Nek1 (Homo sapiens) (UniProt Q96PY6); conditions: at 0.1 µM
T5 sequence (whole entry): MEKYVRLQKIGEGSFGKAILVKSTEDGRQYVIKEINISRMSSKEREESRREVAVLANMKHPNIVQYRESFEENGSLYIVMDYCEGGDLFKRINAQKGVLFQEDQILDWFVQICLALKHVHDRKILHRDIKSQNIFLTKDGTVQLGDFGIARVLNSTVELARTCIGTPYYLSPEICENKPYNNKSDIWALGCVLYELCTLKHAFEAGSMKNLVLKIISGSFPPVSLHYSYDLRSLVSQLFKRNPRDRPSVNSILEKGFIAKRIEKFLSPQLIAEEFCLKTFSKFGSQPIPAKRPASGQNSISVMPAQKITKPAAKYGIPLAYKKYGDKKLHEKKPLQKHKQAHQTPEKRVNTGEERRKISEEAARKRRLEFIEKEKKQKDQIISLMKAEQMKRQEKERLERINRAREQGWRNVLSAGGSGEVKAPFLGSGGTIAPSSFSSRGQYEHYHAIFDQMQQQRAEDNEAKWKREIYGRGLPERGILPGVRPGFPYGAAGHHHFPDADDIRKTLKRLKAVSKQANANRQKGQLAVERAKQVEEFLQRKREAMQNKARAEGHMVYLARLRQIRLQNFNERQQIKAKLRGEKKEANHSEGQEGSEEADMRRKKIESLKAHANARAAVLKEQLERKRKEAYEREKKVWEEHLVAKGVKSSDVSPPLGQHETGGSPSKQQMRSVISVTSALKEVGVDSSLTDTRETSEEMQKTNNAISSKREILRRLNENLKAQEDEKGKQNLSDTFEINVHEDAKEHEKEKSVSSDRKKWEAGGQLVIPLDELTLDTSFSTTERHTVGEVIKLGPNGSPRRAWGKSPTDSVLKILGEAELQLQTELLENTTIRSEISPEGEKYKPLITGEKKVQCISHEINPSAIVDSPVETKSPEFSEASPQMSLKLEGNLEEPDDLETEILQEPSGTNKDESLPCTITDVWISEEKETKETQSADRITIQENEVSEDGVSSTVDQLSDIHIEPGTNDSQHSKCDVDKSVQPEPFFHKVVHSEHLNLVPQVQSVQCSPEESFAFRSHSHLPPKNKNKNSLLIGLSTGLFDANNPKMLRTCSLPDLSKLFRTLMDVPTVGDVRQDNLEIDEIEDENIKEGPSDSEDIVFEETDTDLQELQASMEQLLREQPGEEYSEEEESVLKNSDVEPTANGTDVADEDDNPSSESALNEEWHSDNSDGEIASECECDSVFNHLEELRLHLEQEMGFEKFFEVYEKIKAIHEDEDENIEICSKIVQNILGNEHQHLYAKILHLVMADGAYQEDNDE

[12] = target: T5, Serine/threonine-protein kinase Nek1 (Homo sapiens); conditions: at 1 µM
[13] = target: T6, Serine/threonine-protein kinase Nek2 (Homo sapiens) (UniProt P51955); conditions: at 0.1 µM
T6 sequence (whole entry): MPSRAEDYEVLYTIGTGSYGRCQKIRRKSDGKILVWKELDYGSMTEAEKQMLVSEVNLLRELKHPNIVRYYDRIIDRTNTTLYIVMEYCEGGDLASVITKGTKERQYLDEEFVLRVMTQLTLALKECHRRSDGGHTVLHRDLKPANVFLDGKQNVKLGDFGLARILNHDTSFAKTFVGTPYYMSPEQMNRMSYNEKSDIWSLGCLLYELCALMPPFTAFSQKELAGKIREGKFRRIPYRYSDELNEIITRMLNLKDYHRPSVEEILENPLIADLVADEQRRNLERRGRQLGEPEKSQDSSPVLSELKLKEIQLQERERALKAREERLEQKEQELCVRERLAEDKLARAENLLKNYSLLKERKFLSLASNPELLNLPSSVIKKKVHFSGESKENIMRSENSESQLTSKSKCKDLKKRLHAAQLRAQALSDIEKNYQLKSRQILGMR

[14] = target: T6, Serine/threonine-protein kinase Nek2 (Homo sapiens); conditions: at 1 µM
[15] = target: Serine/threonine-protein kinase Nek6 (Homo sapiens) (UniProt Q9HC98); conditions: at 0.1 µM
Serine/threonine-protein kinase Nek6 (Homo sapiens), sequence (Q9HC98 whole entry): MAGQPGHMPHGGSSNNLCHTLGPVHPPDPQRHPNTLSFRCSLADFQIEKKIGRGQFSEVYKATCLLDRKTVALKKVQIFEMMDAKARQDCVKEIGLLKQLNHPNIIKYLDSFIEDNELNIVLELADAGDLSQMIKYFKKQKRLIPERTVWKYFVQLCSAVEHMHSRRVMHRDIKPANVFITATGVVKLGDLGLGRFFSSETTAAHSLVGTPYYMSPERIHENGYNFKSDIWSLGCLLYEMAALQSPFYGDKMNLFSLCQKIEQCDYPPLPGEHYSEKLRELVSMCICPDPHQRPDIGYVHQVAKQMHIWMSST

[16] = target: Serine/threonine-protein kinase Nek6 (Homo sapiens) (UniProt Q9HC98); conditions: at 1 µM
[17] = target: Serine/threonine-protein kinase Nek7 (Homo sapiens) (UniProt Q8TDX7); conditions: at 0.1 µM
Serine/threonine-protein kinase Nek7 (Homo sapiens), sequence (Q8TDX7 whole entry, looked up): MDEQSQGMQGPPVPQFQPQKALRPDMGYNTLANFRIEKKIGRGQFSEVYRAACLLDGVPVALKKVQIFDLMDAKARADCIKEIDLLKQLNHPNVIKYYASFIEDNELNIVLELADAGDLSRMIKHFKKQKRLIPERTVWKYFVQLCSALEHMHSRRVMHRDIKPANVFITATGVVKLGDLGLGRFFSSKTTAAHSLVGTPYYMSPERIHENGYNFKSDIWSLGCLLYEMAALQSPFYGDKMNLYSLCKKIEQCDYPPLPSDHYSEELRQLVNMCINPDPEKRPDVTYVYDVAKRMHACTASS

[18] = target: Serine/threonine-protein kinase Nek7 (Homo sapiens) (UniProt Q8TDX7); conditions: at 1 µM
[19] = target: T7, Serine/threonine-protein kinase Nek9 (Homo sapiens) (UniProt Q8TD19); conditions: at 0.1 µM;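 also: reported value is the mean percent inhibition of NEK9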
T7 sequence (whole entry): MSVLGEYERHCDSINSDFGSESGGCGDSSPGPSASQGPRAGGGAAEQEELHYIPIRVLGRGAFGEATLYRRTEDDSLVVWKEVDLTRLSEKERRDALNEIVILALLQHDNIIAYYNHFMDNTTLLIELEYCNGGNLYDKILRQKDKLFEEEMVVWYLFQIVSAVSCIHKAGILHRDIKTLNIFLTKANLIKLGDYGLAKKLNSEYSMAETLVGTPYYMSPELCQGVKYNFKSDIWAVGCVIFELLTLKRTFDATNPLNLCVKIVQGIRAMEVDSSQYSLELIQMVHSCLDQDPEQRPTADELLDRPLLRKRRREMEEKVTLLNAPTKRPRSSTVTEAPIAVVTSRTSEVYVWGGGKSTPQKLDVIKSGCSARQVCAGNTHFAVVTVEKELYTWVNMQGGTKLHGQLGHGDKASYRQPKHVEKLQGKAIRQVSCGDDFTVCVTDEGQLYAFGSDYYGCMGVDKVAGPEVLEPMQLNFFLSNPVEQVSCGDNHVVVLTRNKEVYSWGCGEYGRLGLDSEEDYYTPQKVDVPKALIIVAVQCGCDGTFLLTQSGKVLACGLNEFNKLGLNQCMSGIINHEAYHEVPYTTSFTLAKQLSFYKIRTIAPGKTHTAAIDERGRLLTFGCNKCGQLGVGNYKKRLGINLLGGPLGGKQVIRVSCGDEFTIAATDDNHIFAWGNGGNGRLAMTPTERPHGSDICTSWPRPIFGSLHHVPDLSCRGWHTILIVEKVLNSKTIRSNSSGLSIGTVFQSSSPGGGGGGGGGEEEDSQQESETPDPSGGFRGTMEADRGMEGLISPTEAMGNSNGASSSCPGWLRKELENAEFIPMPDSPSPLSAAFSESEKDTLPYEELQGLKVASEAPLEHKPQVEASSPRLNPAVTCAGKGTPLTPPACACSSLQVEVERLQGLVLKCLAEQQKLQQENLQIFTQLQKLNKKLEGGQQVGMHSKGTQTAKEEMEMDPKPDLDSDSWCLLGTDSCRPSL

Sphingosine kinase 1 (Homo sapiens), sequence (Q9NYA1 whole entry): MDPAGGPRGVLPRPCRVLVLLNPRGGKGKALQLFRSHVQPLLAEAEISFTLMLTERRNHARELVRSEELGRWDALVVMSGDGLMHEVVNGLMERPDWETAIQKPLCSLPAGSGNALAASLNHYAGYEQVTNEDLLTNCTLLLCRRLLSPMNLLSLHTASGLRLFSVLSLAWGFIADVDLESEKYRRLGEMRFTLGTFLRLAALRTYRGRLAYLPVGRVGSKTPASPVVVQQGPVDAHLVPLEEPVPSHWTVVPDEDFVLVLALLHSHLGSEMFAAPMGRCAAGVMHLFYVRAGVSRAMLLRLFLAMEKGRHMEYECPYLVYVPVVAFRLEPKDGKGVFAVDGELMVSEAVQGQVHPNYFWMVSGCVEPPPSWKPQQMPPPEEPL

CCc1nccc2c1nc(-c1nonc1N)n2CC
inhibition [1]: -1.61% | inhibition [2]: 1.28% | inhibition [3]: 1.35% | inhibition [4]: 0.7% | inhibition [5]: -1.05% | inhibition [6]: 2.04% | inhibition [7]: -4.71% | inhibition [8]: 0.02% | inhibition [9]: -1.22% | inhibition [10]: 0.57% | inhibition [11]: 0.36% | inhibition [12]: 1.55% | inhibition [13]: 0.45% | inhibition [14]: 0.31% | inhibition [15]: 0.37% | inhibition [16]: 0.82% | inhibition [17]: 2.57% | inhibition [18]: 1.72% | inhibition [19]: 0.19%
